Compound activity: PubChem BioAssay, several laboratories
An excerpt weighted towards active compounds, which were near 9.1% of everything screened.
D1 mod: allosterically modulates the human D1 dopamine receptor | HEK293 D1, CRE-luciferase, dopamine EC30 potentiation; actives deviate in either direction | AID 641 | B-score at 10 µM | 58,000 tested, 5.9% active;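 active = luminescence count or its row- and column-corrected plate score outside the 99.7% band of the plate's sample wells, on either side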
M1 antagonist: blocks the rat M1 muscarinic receptor response to acetylcholine | AID 628 | 64,000 tested, 3.4% active | CHO-M1 cells, Fluo-4 calcium, ACh EC80 antagonist mode; stronger effect = lower value | P08482 | B-score at 10 µM;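 active = calcium fluorescence response, raw or row-and-column corrected B-score, differing from the plate sample mean either way at a set confidence level, mostly lower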
mHtt clearance: compounds clearing mutant huntingtin protein; inhibition, % at 1.5 µM; 47,000 tested, 0.42% active; AID 853; HeLa Exon1htt(103Q)mCFP, aggregate imaging; zero = plate's median compound well;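 active = inhibition of aggregate fluorescence above about 70%, also judged a hit by eye on the cell image, limit read from the data, passing the limit was not always enough; inconclusive = no rule stated for this call; inactive = not judged a hit on image review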;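 also: cells exposed to compound for three days before fixation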
M1 ag: agonists of M1 muscarinic receptor; CHO-M1 cells, Fluo-4 calcium fluorescence, agonist mode; stronger effect = higher value; B-score at 10 µM; 64,000 tested, 3% active; AID 626;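 active = fluorescence rise, raw or as B-score row- and column-corrected plate score, outside the 99.7% band of its plate's samples, either direction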
M1 agonist conf: confirmation of rat M1 muscarinic receptor agonists; shares compounds with M1 ag; CHO-M1 cells, Fluo-4 calcium fluorescence, agonist mode; actives lie on both sides; 1,700 tested, 19% active; fluorescence change (max-min) at 10 µM;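 active = fluorescence change differs from the solvent-only DMSO control mean at a set confidence level in both duplicate runs; inconclusive = differs from solvent-only control mean in just one of two runs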;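 also: an EC20 dose of acetylcholine follows compound addition during the same imaging run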
M4 agonist ctr: counter-screen for M1 agonists: activity at rat M4 receptor | shares compounds with M1 ag | fluorescence change (max-min) at 10 µM | CHO M4/Gqi5 cells, Fluo-4 calcium fluorescence, agonist mode; actives lie on both sides | 1,700 tested, 9% active;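 active = fluorescence change differing from the plate's solvent-only control wells at 99.7% confidence in both duplicates, whether higher or lower; inconclusive = differs from solvent controls in only one of two duplicates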
Target sequence (P08485 whole entry, looked up): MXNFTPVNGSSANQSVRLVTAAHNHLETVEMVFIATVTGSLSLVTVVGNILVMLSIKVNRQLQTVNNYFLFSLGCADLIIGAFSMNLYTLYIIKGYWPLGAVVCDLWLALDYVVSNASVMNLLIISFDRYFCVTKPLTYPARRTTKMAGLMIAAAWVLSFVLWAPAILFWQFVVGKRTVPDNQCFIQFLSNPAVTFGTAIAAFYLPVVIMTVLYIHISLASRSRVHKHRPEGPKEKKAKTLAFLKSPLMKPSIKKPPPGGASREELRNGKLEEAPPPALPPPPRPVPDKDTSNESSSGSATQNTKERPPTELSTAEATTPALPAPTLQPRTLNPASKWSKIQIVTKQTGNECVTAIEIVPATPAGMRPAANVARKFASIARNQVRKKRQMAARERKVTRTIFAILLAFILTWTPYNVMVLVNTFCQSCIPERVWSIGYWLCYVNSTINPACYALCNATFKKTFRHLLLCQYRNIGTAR
Hits are given with their value; - = inactive; ? = inconclusive; . = not tested or not shown.

SMILES	D1 mod	M1 antagonist	mHtt clearance	M1 ag	M1 agonist conf	M4 agonist ctr
COc1ccc(OC)c(C(O)c2coc3ccc(O)c(CN4CCOCC4)c23)c1 (configuration not stated)	.	-	.	-	.	.
O=C(CCN1C(=O)c2ccccc2S1(=O)=O)Nc1nc2c(s1)CCCC2	-	-	-	-	.	.
C=C(C)CSc1nnc(-c2ccccc2)n1N	-	-	-	-	.	.
O=C(c1ccncc1)c1ccc(N2CCN(C3CC(=O)N(Cc4ccccc4)C3=O)CC2)cc1 (configuration not stated)	-	-2.3	-	20	-25	-
Cn1nc(-c2ccc(OCC(=O)Nc3cccnc3)cc2)c2ccccc2c1=O	-	-	.	6.2	?	-
N#Cc1ccc(COc2ccc(CCO)cc2-n2nc3ccccc3n2)cc1	-	-	.	5.5	-	-
CC(C)OP(=O)(OC(C)C)C(NC(=O)c1cccc([N+](=O)[O-])c1)C(N)=O (configuration not stated)	.	.	-	.	.	.
COc1cccc(C2=CC(c3ccc(C)cc3)n3ncnc3N2)c1 (configuration not stated)	-	-	.	8	165	?
CCOC(=O)c1cc2c(=O)n3ccccc3nc2n(Cc2ccco2)c1=NC(=O)c1cccnc1	-	-	-	6.2	146	-
CCOC(=O)C(O)(NC(=O)c1cccnc1)C(F)(F)F (configuration not stated)	-	-	-	-	.	.
CC(=O)c1ccc(NC(=O)CSc2nnc(-c3ccoc3C)n2Cc2ccccc2)cc1	-	-	-	27	?	-75
COc1cc(-c2nc3cnccn3c2Nc2ccccc2)ccc1O	-	-	.	5.5	-	-
Cc1ccc2[nH]c(=O)c(CN(CCc3ccccc3)C(=O)N3CCOCC3)cc2c1	-	-	-	14	-	?
O=C(Cn1ncc2c(=O)oc3ccccc3c21)N1CCN(C(=O)c2ccco2)CC1	-	-	.	-	.	.
Cc1cc(NCC(C)C)n2ncnc2n1	.	.	-	.	.	.
Cc1ccc(CNc2ccc3c(c2)ncn3C)cc1	-	.	-	.	.	.
CC(=O)N1CCN(c2ccc(Nc3ncnc4c3oc3ccccc34)cc2)CC1	-	-	-	8.9	-	?
Cc1cc(C)nc(/N=C2\NC(=O)CC(C(=O)O)N2CCc2c[nH]c3ccccc23)n1 (configuration not stated)	.	-	-	3.2	-	-
CC(C)n1c(SCC(=O)c2ccc3c(c2)OCCO3)nc2c1c(=O)n(C)c(=O)n2C	-	-	.	-	.	.
O=C(CN1CCCc2ccccc21)NC(=O)NCc1ccco1	-	-	.	-	.	.
CCCc1nnc(NC(=O)CCC(=O)N2CCN(CCOc3ccc(C)cc3)CC2)s1	-	-	-	20	-	-
CCOC(=O)c1nnn(-c2nonc2N)c1CN1CCc2ccccc2C1	-	-	-	-2.7	-27	?
O=C(Nc1cccc(S(=O)(=O)c2cccc(NC(=O)C3CC3)c2)c1)C1CC1	-	-	-	2.8	-	-
CCOC(=O)C(CC)n1cnc2c(nnn2-c2ccc(C)cc2)c1=O (configuration not stated)	-	-	.	6.4	-	-71
CC(C)c1nnc(NC(=O)CCC(=O)N2CCN(C3CCCCC3)CC2)s1	-	-	-	3.1	?	-
SMILES	D1 mod	M1 antagonist	mHtt clearance	M1 ag	M1 agonist conf	M4 agonist ctr
COC(=O)c1ccc(CSc2ncnc3c2oc2ccccc23)o1	-	-	-	-	.	.
CCN(CC)C(=O)c1sc(NC(=O)c2ccoc2C)c(C(=O)OC)c1C	-	-	.	-	.	.
COc1ccc(C2=CC(c3ccc(Cl)cc3)n3cnnc3N2)cc1OC (configuration not stated)	-	-	.	6.8	223	190
COc1ccc(C2=NO[C@@H]3C(=O)N(c4ccc(C)cc4C)C(=O)[C@H]23)cc1OC	-	-	-	-	.	.
CC(O)Cn1cnc2c1c(=O)n(C)c(=O)n2C (configuration not stated)	-	-	.	-	.	.
Cc1cc2c(=O)n(CC(=O)NCC(=O)N3CCN(Cc4ccccc4)CC3)cnc2s1	-	-	.	-	.	.
CCCCNC(=O)N(O)C1N(CCCC)C(=O)N(CC(=O)OC)C1(C)C (configuration not stated)	.	.	-	.	.	.
Cc1ccc(C(=O)N2CCN(S(C)(=O)=O)C2)cc1	-	-	-	4	?	-
C1=CC2CC1CC2CN1CCN(c2ccccc2)CC1 (configuration not stated)	-4.6	-	.	6.4	?	-
CCN(CC)c1ccc(C2Nc3cccc4cccc(c34)N2)c(O)c1	.	-	-	-	.	.
CCOC(=O)N1CCN(C(=O)c2ccc3c(=O)n(Cc4ccc(OC)cc4)c(=S)[nH]c3c2)CC1	-	-	-	-	.	.
c1ccc(Cc2nnc3sc(-c4ccncc4)nn23)cc1	-	-	-	-	.	.
O=C1C2CCCN2C(c2ccc(Cl)cc2)N1c1nccs1 (configuration not stated)	-	-	-	-	.	.
COc1ccc(-n2nnc3c(SCc4ccccc4)ncnc32)cc1	-	-	-	2.8	-	-
O=C(Nc1ccc(F)cc1)N(Cc1ccco1)Cc1cc2cc3c(cc2[nH]c1=O)OCO3	-	-	.	-2.5	-	-
COc1ccc(CCNc2oc(Cc3ccccc3)nc2C#N)cc1OC	-	-	.	6.5	-31	?
Cc1ccc(C(=O)NCCCN2CCOCC2)o1	.	.	-	.	.	.
Cc1cc(N2CCOCC2)nc(NCc2ccccc2)n1	.	-	-	-	.	.
CN1CCc2c(sc3c2C(=O)NC(c2cccc(OC(=O)c4cccs4)c2)N3)C1 (configuration not stated)	-	-	.	5.7	-	-
CCN1CCN(Cc2ccc(NC(=O)Nc3ccccc3)cc2)CC1	-5.8	-	-	6.5	-	-
COc1ccccc1C1C=C(c2ccc(Cl)cc2)Nc2nc(N3C(=O)CCC3=O)nn21 (configuration not stated)	-	-	.	-	.	.
COc1cccc(-c2ccc(-c3noc(-c4ccccc4F)n3)c(OC)n2)c1	-	-	-	15	-	-
COc1cccc(C2CC(c3ccc(C)cc3)Nc3nc(N)nn32)c1 (configuration not stated)	-	-	.	-	.	.
CC(CN1CCCC1)OC(=O)COc1ccccc1 (configuration not stated)	-	-	.	-	.	.
O=S(=O)(Nc1nc(CN2CCOCC2)nc2sc3c(c12)CCCC3)c1cc(F)ccc1F	-	-	-	-	.	.
Cc1cccc(NC(=O)CN(c2ccc(C(C)C)cc2)S(=O)(=O)c2c(C)nn(C)c2C)n1	.	.	-	.	.	.
c1ccc(-c2nc(NCCCN3CCOCC3)c3ccccc3n2)cc1	-	-	-	2.6	-	-
CC(=O)NC12CC3CC(C)(C1)CC(NC(C)=O)(C3)C2	-	-	.	-	.	.
Cn1c(=O)c2nc(NCc3ccccc3)cnc2n(C)c1=O	-	-	-	10	203	166
O=C(COc1cccc(NC(=O)c2ccco2)c1)c1ccc(F)cc1	-	-	.	5.7	?	?
